The supplement of paper PMC6555819

Key:
Assay in all cases: PBM binding z-score (relative to random genomic background probes); higher = stronger binding; sequences stand for … in GC…GCGATTGACAGCGTAGAATGAAGG
[1] = tested on: FXR:RXRa (NR concentration 270 nM, RXRa partner concentration 90 nM)
Method in brief: (§1)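 Custom Agilent 4×180K protein-binding microarrays carried double-stranded probes, each with a 34-nt variable region. These regions held direct-repeat seeds, single-nucleotide variants, half-site ablations and random human genomic background sequences. Ligand-free nuclear receptor dimers were incubated on the arrays for 1 h, antibodies against each partner (one per run) detected binding, and scanned fluorescence was regression-normalized. Binding z-scores take the random background probes as reference.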

[2] = tested on: LXRa:RXRa (NR concentration 270 nM, RXRa partner concentration 90 nM)
Method in brief: as §1

[3] = tested on: LXRa homodimer (NR concentration 270 nM)
Method in brief: as §1

[4] = tested on: LXRb:RXRa (NR concentration 270 nM, RXRa partner concentration 90 nM)
Method in brief: as §1

[5] = tested on: LXRb homodimer (NR concentration 270 nM)
Method in brief: as §1

[6] = tested on: PPARa:RXRa (NR concentration 270 nM, RXRa partner concentration 90 nM)
Method in brief: as §1

[7] = tested on: PPARg:RXRa (NR concentration 180 nM, RXRa partner concentration 90 nM)
Method in brief: as §1

[8] = tested on: PPARg:RXRa 270nM:90nM, anti-RXR (NR concentration 270 nM, RXRa partner concentration 90 nM)
Method in brief: as §1

[9] = tested on: PPARg:RXRa 30nM:10nM, anti-RXR (NR concentration 30 nM, RXRa partner concentration 10 nM)
Method in brief: as §1

[10] = tested on: PPARg:RXRa 90nM:30nM, anti-RXR (NR concentration 90 nM, RXRa partner concentration 30 nM)
Method in brief: as §1

[11] = tested on: PPARg:RXRa DBDmut IVT, anti-RXR (DBD mutation: RXRa K156A/R161A, NR concentration 270 nM, RXRa partner concentration 90 nM)
Method in brief: as §1

[12] = tested on: PPARg:RXRa IVT, anti-PPARg (NR concentration 270 nM, RXRa partner concentration 90 nM)
Method in brief: as §1

[13] = tested on: PPARg DBDmut:RXRa IVT, anti-PPARg (DBD mutation: PPARg1 K132A/R137A, NR concentration 270 nM, RXRa partner concentration 90 nM)
Method in brief: as §1

[14] = tested on: PPARg DBDmut IVT, anti-PPARg (DBD mutation: PPARg1 K132A/R137A, NR concentration 270 nM)
Method in brief: as §1

[15] = tested on: PPARg homodimer (NR concentration 180 nM)
Method in brief: as §1

[16] = tested on: PXR:RXRa (NR concentration 270 nM, RXRa partner concentration 90 nM)
Method in brief: as §1

[17] = tested on: PXR homodimer (NR concentration 270 nM)
Method in brief: as §1

[18] = tested on: RARa:RXR (NR concentration 270 nM, RXRa partner concentration 90 nM)
Method in brief: as §1

[19] = tested on: RARa homodimer (NR concentration 270 nM)
Method in brief: as §1

[20] = tested on: RARb:RXRa (NR concentration 270 nM, RXRa partner concentration 90 nM)
Method in brief: as §1

Sequence | PBM binding z-score [1] | PBM binding z-score [2] | PBM binding z-score [3] | PBM binding z-score [4] | PBM binding z-score [5] | PBM binding z-score [6] | PBM binding z-score [7] | PBM binding z-score [8] | PBM binding z-score [9] | PBM binding z-score [10] | PBM binding z-score [11] | PBM binding z-score [12] | PBM binding z-score [13] | PBM binding z-score [14] | PBM binding z-score [15] | PBM binding z-score [16] | PBM binding z-score [17] | PBM binding z-score [18] | PBM binding z-score [19] | PBM binding z-score [20]
AGAATGAGGTTACAAAAGATCAGGGAAACGCTTG | 1.59 | 6.22 | -0.11 | 3.07 | 0.0675 | 3.05 | 2.31 | 2.26 | 0.772 | 1.54 | 3.87 | 3.13 | 1.47 | 0.745 | 0.909 | 1.23 | 0.246 | 1.88 | -0.148 | 1.81
TGTCAAAATTCAAAGGTAACGTAAGTATCCACAC | 0.567 | 0.663 | -0.00824 | 0.809 | 0.161 | 1.13 | 0.99 | 1.47 | 0.972 | 1.39 | -0.0151 | 1.31 | 0.599 | 1.21 | 0.821 | 0.362 | 0.426 | 1.04 | 0.683 | 0.953
CCGAGGAGGTTATGGGGCATTCAGGCAACGGTGA | 1.52 | 1.44 | 0.15 | 1.86 | -0.173 | 2.84 | 1.66 | 2.11 | 0.0714 | 1.39 | 0.461 | 1.61 | -0.326 | -0.847 | 1.13 | 0.815 | -0.214 | 1.43 | -0.195 | 1.73
GTTGCTAGGTCAGGTTGGTCAGCTAACGGGTACG | 1.81 | 1.32 | 0.459 | 0.947 | 0.434 | 1.68 | 0.88 | 1.31 | -0.115 | 0.452 | 2.88 | 3.16 | 0.283 | -0.614 | 1.29 | 0.651 | 0.178 | 0.933 | 0.798 | 3.4
GCTGCTAGGTCAGGTTGATCAGCTAACGGGTACG | 1.01 | 0.585 | -0.478 | 0.353 | -0.451 | 1.47 | 0.663 | 0.926 | -0.231 | 0.36 | 3.25 | 2.17 | -1.1 | -0.366 | 0.196 | 0.316 | -0.392 | 0.656 | -0.919 | 3.06
CCTACTAGGCCATTCAGAGGTCATTGATCATATG | 3.52 | 4.52 | 7.03 | 4.15 | 1.58 | 4.04 | 3.11 | 3.87 | 1.41 | 3.08 | 5.98 | 5.01 | 1.66 | 0.481 | 2.94 | 4.79 | 3.44 | 4.84 | 1.44 | 3.45
AGTATGAGGTTACCAAAGATCAGGGAAACGCTTG | 1.85 | 5.92 | 0.237 | 3.08 | 0.134 | 2.76 | 1.79 | 1.65 | 0.652 | 1.11 | 1.3 | 1.52 | 0.279 | 0.406 | 0.714 | 1.62 | 0.275 | 2.21 | 0.475 | 2.19
